This is one part of a sample in which hits are shown more often than they occur.
NOMO-1 viab: STK33 inhibitor candidate reducing NOMO-1 cell viability | AID 2330 | NOMO-1 AML viability, CellTiter-Glo luminescence, 72 h | hit rate 7.5% among 37,000 | inhibition, % (no concentration beside the values); in the data active = inhibition above about 80%
PD-1 reverse act: activators reversing PD-1 mediated T-cell inhibition. 29,000 tested, under 10 active. primary human CD4 T cells, PD-L1 beads, CellTiter-Glo 96 h. activation, % (concentration not given with the values); call rule not given here;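 also: 0% = median vehicle wells and 100% = positive control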
STK33 kin inh: inhibitors of human STK33 kinase | Q9BYT3 | ADP-Glo luminescence, MBP substrate | inhibition, % at 12.5 µM | hit rate 0.44% among 27,000 | AID 2322; in the data active = inhibition above about 20%
Target sequence (Q9BYT3 whole entry, looked up): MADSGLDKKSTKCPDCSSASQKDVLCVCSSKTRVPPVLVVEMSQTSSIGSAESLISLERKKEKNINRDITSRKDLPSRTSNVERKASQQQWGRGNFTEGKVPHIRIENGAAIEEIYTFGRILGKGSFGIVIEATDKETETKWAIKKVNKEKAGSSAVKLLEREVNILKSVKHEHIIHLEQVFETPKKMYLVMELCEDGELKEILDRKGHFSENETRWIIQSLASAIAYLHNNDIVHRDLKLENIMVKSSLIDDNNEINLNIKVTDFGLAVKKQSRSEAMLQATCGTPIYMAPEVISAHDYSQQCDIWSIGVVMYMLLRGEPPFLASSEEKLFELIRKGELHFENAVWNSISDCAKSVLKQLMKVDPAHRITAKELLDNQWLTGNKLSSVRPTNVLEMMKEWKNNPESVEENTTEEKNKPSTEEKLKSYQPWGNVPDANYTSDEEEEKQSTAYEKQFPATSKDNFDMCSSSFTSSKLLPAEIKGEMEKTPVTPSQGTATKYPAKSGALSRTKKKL
* = called active by the depositor; ? = inconclusive; · = no result given.

SMILES	NOMO-1 viab	PD-1 reverse act	STK33 kin inh
O=c1[nH]c(=O)n(C2C[C@H](O)[C@@H](CO)O2)cc1C(F)(F)F (stereo not given in full)	108*	·	-1
C[C@H](CO)N1C[C@H](C)[C@H](CN(C)C(=O)Nc2ccc(F)cc2)Oc2c(NC(=O)Nc3cccc4ccccc34)cccc2C1=O	124*	-10	·
C[C@H](CO)N1C[C@H](C)[C@@H](CN(C)Cc2ccc(C(F)(F)F)cc2)Oc2c(NC(=O)Nc3ccc(F)cc3)cccc2C1=O	113*	-2	·
Cc1ccccc1NC(=O)CCc1nc(-c2ccccc2F)no1	24	0	-2
Clc1ccc2ncnc(NCc3ccc4c(c3)OCO4)c2c1	83*	-2	1
COC(=O)c1cc(OC)c(OC)cc1NC(=O)C(C)Oc1ccc(OC)cc1 (stereo not given)	19	-1	2
COC(=O)C[C@H]1C(C)(C)C(=O)[C@@H]2CC3=C4CC(=O)O[C@@H](c5ccoc5)[C@]4(C)CCC3[C@@]1(C)C2=O (stereo not given in full)	-15	·	2
C[C@H]1CN([C@@H](C)CO)C(=O)c2cccc(NC(=O)Nc3cccc4ccccc34)c2O[C@H]1CN(C)C(=O)Nc1ccc(F)cc1	87*	-5	·
C[C@@H]1CN([C@@H](C)CO)C(=O)c2cc(NS(C)(=O)=O)ccc2O[C@H]1CN(C)Cc1ccc(C(=O)Nc2ccccc2N)cc1	27	1	·
O=C1C(=O)N(CCCn2ccnc2)C(c2cccc(Br)c2)C1C(=O)c1ccco1 (stereo not given)	-5	2	-2
COc1ccc(C(=O)COc2ccc(NC(=O)c3cccc([N+](=O)[O-])c3)cc2)cc1	1	2	1
COc1ccc(C)cc1NC(=O)C(=S)NCc1ccco1	25	-2	-2
CCC(CCCCC(=O)CCCCC1CCC(=O)O1)O[C@@H]1O[C@H](CO[C@@H]2O[C@H](CO)[C@@H](O)[C@H](O)[C@H]2O)[C@H](OC(=O)/C=C/c2ccc(O)cc2)[C@H](OC(C)=O)[C@H]1O (stereo not given in full)	·	·	-6
COc1ccc(C)cc1N(CC(=O)Nc1ccccc1C(F)(F)F)S(C)(=O)=O	18	·	-4
C[C@@H]1CN([C@@H](C)CO)C(=O)c2cc(NS(=O)(=O)c3ccc(Cl)cc3)ccc2O[C@H]1CN(C)Cc1ccc(-c2ccccc2)cc1	106*	0	·
C[C@@H]1CN([C@@H](C)CO)C(=O)Cc2cc(NC(=O)Nc3ccc(C(F)(F)F)cc3)ccc2O[C@@H]1CN(C)S(=O)(=O)c1ccc(F)cc1	100*	-1	-8
CCOC(=O)c1nnn2c1nc(N(Cc1ccccc1)Cc1ccccc1)c1ccccc12	76	-2	·
Cc1cc(C)n(CCS(=O)(=O)c2ccc(Cl)cc2)n1	-26	0	·
COc1ccc(C2=NN(S(C)(=O)=O)C(c3ccccc3OC)C2)cc1 (stereo not given)	65	1	·
C[C@H](CO)N1C[C@H](C)[C@H](CN(C)Cc2ccc(Oc3ccccc3)cc2)Oc2ccc(NC(=O)CCC(F)(F)F)cc2CC1=O	40	-2	0
COc1ccc(S(=O)(=O)Nc2ccc3c(c2)C(=O)N([C@H](C)CO)C[C@H](C)[C@H](CN(C)S(=O)(=O)c2ccc(OC)cc2)OCCCC[C@@H](C)O3)cc1	38	0	4
COC(=O)c1ccccc1NC(=O)COc1cc(C)c(Br)c(C)c1	-4	·	-2
CC1OC(OC(=O)C2=CC3(O)CC(C)(C)CC34C(C)CCC24)C(O)C(O)C1O (stereo not given)	-7	3	2
C[C@H]1CN([C@@H](C)CO)C(=O)Cc2cc(NC(=O)Nc3cccc4ccccc34)ccc2O[C@@H]1CN(C)Cc1ccc(Oc2ccccc2)cc1	116*	1	9
C[C@H]1CN([C@@H](C)CO)C(=O)c2cc(NC(=O)Nc3ccc4c(c3)OCO4)ccc2O[C@H]1CN(C)Cc1ccc(Cl)c(Cl)c1	-2	1	0
SMILES	NOMO-1 viab	PD-1 reverse act	STK33 kin inh
CCc1cc(C(=O)OC)c(NC(=O)c2cc(-c3cccnc3)nc3ccc(Br)cc23)s1	89*	1	4
CN1CCc2nc(SCC(=O)Nc3ccc(C(C)(C)C)cc3)c(C#N)cc2C1	?	-8	-2
CC1CCC2(OC1)OC1CC3C4CC=C5C[C@@H](O)CC(O)[C@]5(C)C4CC[C@]3(C)C1C2C (stereo not given in full)	-15	2	-1
C=C(CO)C(=O)O[C@H]1C[C@H]2C(=C)C[C@H](OC(=O)C(=C)CO)[C@H]3C(=C)C(=O)O[C@@H]3[C@H]2C1=C	117*	3	1
CCNC(=O)c1c(NC(=O)C(C)Oc2ccccc2F)sc2c1CCCC2 (stereo not given)	-23	2	-3
C[C@H]1CN([C@@H](C)CO)C(=O)c2cccc(NC(=O)Nc3ccc4c(c3)OCO4)c2O[C@H]1CN(C)Cc1ccc(C(=O)Nc2ccccc2N)cc1	140*	-1	·
C[C@@H]1CN([C@@H](C)CO)C(=O)c2cccc(NC(=O)NC3CCCCC3)c2O[C@@H]1CN(C)S(=O)(=O)c1ccc(Cl)cc1	43	·	·
C[C@@H]1CN([C@H](C)CO)C(=O)c2cccc(NC(=O)c3cnccn3)c2O[C@H]1CN(C)Cc1ccc(Cl)c(Cl)c1	96*	-6	·
Cc1cc(NCn2ncc3ccccc3c2=O)ccc1Br	39	1	·
C=C(C)C(=O)Nc1ccc2c(c1)C(=O)NC2=O	-19	1	·
Cc1ccc(S(=O)(=O)Nc2cccc3c2O[C@@H](CN(C)Cc2ccc(C(=O)Nc4ccccc4N)cc2)[C@@H](C)CN([C@H](C)CO)C3=O)cc1	137*	0	·
COc1ccc([N+](=O)[O-])cc1NC(=O)CN(c1cc(C)ccc1C)S(C)(=O)=O	8	0	-3
COC(=O)c1cc(NC(=O)COc2ccc(Br)cc2)cc(C(=O)OC)c1	30	-2	2
C[C@@H]1O[C@@H](O[C@H]2[C@H](O[C@H]3CC[C@@]4(C)C(CC[C@]5(C)C4CC=C4C6CC(C)(C)CC[C@]6(C(=O)O[C@@H]6O[C@H](CO[C@@H]7O[C@H](CO)[C@@H](O[C@@H]8O[C@@H](C)[C@H](O)[C@@H](O)[C@H]8O)[C@H](O)[C@H]7O)[C@@H](O)[C@H](O)[C@H]6O)CC[C@]45C)C3(C)C)OC[C@H](O)[C@@H]2O)[C@H](O)[C@H](O)[C@H]1O (stereo not given in full)	·	·	-5
